Screening data as filed in PubChem BioAssay.
A selection: hits, their analogues and other compounds. The true share with any hit is near 3.5%.
TEAD-YAP block: TEAD-YAP interaction inhibition. inhibition, % at 9.12 µM. HEK-TIYL cells, TEAD-Gal4/YAP UAS-luciferase luminescence. AID 1259422. 1.4% of 640,000 active; in the data active = inhibition above about 32%
MITF inh: inhibitors of human MITF; O75030; AlphaScreen MITF homodimerization, bead proximity signal; inhibition, % at 2.6 µM; 0.91% of 650,000 active; AID 1259374; in the data active = inhibition above about 50%
GPR151 ag: activates the human receptor GPR151; Q8TDV0; PathHunter beta-arrestin GPR151 cells, luminescence; activation, % at 11.2 µM; 1% of 650,000 active; in the data active = activation above about 4.9%
Target sequence (Q8TDV0 whole entry, looked up): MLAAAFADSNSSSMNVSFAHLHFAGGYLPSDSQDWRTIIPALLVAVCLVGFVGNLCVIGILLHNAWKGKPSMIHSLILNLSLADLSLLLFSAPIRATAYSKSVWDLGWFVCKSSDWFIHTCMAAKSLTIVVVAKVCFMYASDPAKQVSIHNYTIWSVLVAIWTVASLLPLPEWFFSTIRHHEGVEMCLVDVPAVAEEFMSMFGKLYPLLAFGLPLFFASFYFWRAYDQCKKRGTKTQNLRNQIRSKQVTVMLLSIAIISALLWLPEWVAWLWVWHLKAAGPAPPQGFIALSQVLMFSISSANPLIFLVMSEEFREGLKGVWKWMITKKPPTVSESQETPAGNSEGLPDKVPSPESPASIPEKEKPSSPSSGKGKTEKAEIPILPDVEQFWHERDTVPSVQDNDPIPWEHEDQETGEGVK
FBW7 act: human FBW7 E3 ligase activation, primary screen; Q969H0; AlphaScreen FBW7–phospho-cyclin E peptide binding, activator screen; normalized activity (activation), % at 26.1 µM; 0.13% of 650,000 active; AID 1259310; in the data active = normalized activity above about 1.9%;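 also: purified mutant Fbw7 with reduced substrate affinity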
A number is an active result; – = inactive.

SMILES	TEAD-YAP block	MITF inh	GPR151 ag	FBW7 act
Cc1ccc(NC(=O)CNCCN2CCCCC2)cc1Br	–	–	–	–
COc1cc(Nc2nc(Nc3ccnn3C)nc3c2ncn3-c2ccsc2)cc(OC)c1OC	63	–	–	–
COc1ccc(CCNC(=O)c2[nH]c(C)c(C(C)=O)c2C)cc1OC	–	–	–	–
COc1cccc(CC2(CO)CCCN(S(=O)(=O)Cc3ccccc3)C2)c1 (stereo unspecified)	–	–	–	–
CCCOc1ccc(C2C(C(=O)OC)=CN(CCC)C=C2C(=O)OC)cc1	–	–	–	3.0
COc1ccc(CN2CCc3ccccc3C2)c(OC)c1	–	–	–	–
CC[n+]1c(-c2ccc(C)cc2)csc1Nc1ccc(NC(C)=O)cc1	61.7	–	–	–
COc1ccc(C(=O)Nn2c(SCC(=O)c3ccc(Cl)cc3)nc3ccccc3c2=O)cc1	77.3	–	–	–
C=CCNc1nc(-c2c[nH]c3ccccc23)cs1	–	–	–	–
CN(Cc1ccccc1)c1cc(-c2ccncc2)nc(-c2cccnc2)n1	–	–	–	–
Oc1c(CN2CCN(c3cccc(Cl)c3)CC2)cc(COCc2ccccc2)c2cccnc12	–	–	–	–
COc1ccc2oc(=O)c(-c3csc(Nc4ccc(F)cc4F)n3)cc2c1	–	–	–	–
CC(=O)Oc1ccc2c(c1)O/C(=C\c1sccc1C)C2=O	88	–	–	–
O=c1cc(-c2ccccc2)oc2cc(O)c(O)cc12	70	–	–	–
COCCCNCCCCOc1ccc(Cl)c(Cl)c1	–	–	–	–
Cc1nn(C)c(C)c1-c1nc(NCCN2CCOCC2)c2ncn(-c3ccsc3)c2n1	38	–	–	–
O=[N+]([O-])c1cccc(CN2CCC(N3CCCC3)CC2)c1	–	–	–	–
COc1ccccc1N1C(=O)NC(=O)/C(=C\c2ccc(O)c(O)c2)C1=O	–	56.0	–	–
CCOc1ccc(C(=O)N2CCCC(c3ncncc3-c3ccncc3)C2)o1 (stereo unspecified)	–	–	–	–
COC(=O)c1ccccc1NC(=O)COc1ccc(Cl)cc1Cl	–	–	–	–
CCOc1ccccc1CNc1ncnc2c1nc1n2CCCCC1	41	–	–	–
COC(=O)C1CCN(Cc2ccc3c(c2)CN(C(=O)Cc2cccc(F)c2)CCO3)CC1	–	–	–	2.1
CCOc1ccccc1NC(=O)CSc1nnc(-c2cccn(CC)c2=O)n1C	–	–	–	–
COc1ccc(C(CC(=O)NCc2ccc(C)cc2)NS(=O)(=O)c2ccc(OC)cc2)cc1 (stereo unspecified)	–	–	–	–
Cc1cc(Br)ccc1S(=O)(=O)N1CCOCC1	–	–	–	–
SMILES	TEAD-YAP block	MITF inh	GPR151 ag	FBW7 act
O=C1NCCN(Cc2ccc(-c3ccccc3)cc2)C1CC(=O)N1CCC(O)CC1 (stereo unspecified)	–	–	–	–
C=CCn1c(Cl)c(C=O)s/c1=N\S(=O)(=O)c1cccs1	59.6	–	–	–
Cc1cccc(N2C(=O)C3C4C=CC(C5CC45)C3C2=O)c1 (stereo unspecified)	–	–	–	–
COc1cc(NC(=O)c2sc3ncnc(N(C)c4ccccc4)c3c2C)cc(OC)c1OC	50	–	–	–
COc1ccc(-n2ncc3c(Nc4cccc(OC)c4)ncnc32)cc1	46	–	–	–
CCOC(=O)N1CCc2c(sc(NC(=O)Cc3ccccc3)c2C(N)=O)C1	–	–	–	–
NC(=O)c1ccc(NC(=O)c2cnccn2)cc1	–	–	–	–
O=[N+]([O-])c1cccc(C(Nc2nccs2)c2ccc3cccnc3c2O)c1 (stereo unspecified)	38	–	–	–
Cc1ncn(-c2ccc(Nc3nccc(Nc4ccccc4-c4ccn[nH]4)n3)cc2)n1	64	–	–	–
Cc1ccccc1-n1nc2c(c1NC(=O)c1cccc([N+](=O)[O-])c1C)CS(=O)(=O)C2	–	–	–	–
O=C(Oc1ccc(-c2ccccc2)cc1)c1cccc2c1NC(C(=O)O)C1CC=CC21 (stereo unspecified)	–	51	–	–
O=C(O)c1cc(NC(=O)c2ccc(F)cc2)cc(NC(=O)c2ccc(F)cc2)c1	–	–	–	–
C=C(C)CN1C(=O)NC(CC)(C2CCN(CC3=CC[C@H]4C[C@@H]3C4(C)C)CC2)C1=O (stereo partly specified)	43	–	–	–
COc1cc(C2C=C(c3cccc(NC(C)=O)c3)Nc3ncnn32)cc(OC)c1OC (stereo unspecified)	52	–	–	–
CCOc1ccccc1CN1C(=O)C2C(C(=O)Nc3cccc(Cl)c3)C3C=CC2(O3)C1C(=O)NC1CCCCC1 (stereo unspecified)	–	–	–	–
O=C(NCC1CCCO1)c1ccc2c(c1)N(Cc1cccc(Cl)c1)C(=O)CS2 (stereo unspecified)	–	–	–	–
CCC(=O)NC(c1cccs1)c1ccc2ccccc2c1O (stereo unspecified)	–	–	–	–
CS(=O)(=O)c1ccc(C(=O)OCc2cccc(C(F)(F)F)c2)cc1[N+](=O)[O-]	52	–	–	–
Cc1ccc(/C=N/NC(=O)c2ccc3c(c2)OCO3)c(O)c1	56	–	–	–
Cc1ccc(NC(=O)C(=O)NC2CCNCC2)cc1	–	–	–	–
COc1cccc(/C=N/Nc2ccc(S(=O)(=O)O)cc2)c1O	–	–	–	–
CCCNc1nc(-c2ccc(C(N)=O)cc2)nc2c1ncn2-c1ccsc1	52	–	–	–
CC(=NC#N)c1c(C(F)(F)F)[nH]n(-c2nc3ccccc3s2)c1=O	42	–	–	–
O=C(O)CN1C(=O)/C(=C/c2ccc(SCc3ccco3)o2)SC1=S	–	–	–	–
CC1(C)Oc2ccc3ccc(=O)oc3c2C/C1=N\Nc1ccccc1	49	–	–	–
SMILES	TEAD-YAP block	MITF inh	GPR151 ag	FBW7 act
CCc1ccccc1NS(=O)(=O)c1ccc2c(c1)OCCN2C	–	–	–	–
c1csc(CCNc2ncnc3sc4c(c23)CCC4)c1	37	–	–	–
Nc1nc(Nc2ccccc2)cc(-c2ccccc2)n1	–	–	–	–
CC(C)(C)C1CCc2onc(C(=O)NC3CCCC3)c2C1 (stereo unspecified)	–	–	–	2.6
O=C1CCCC2=C1C(c1cccc([N+](=O)[O-])c1)Nc1ccc(C(=O)c3ccccc3)cc1N2 (stereo unspecified)	54.2	–	–	–
COc1ccc(NC(=O)CCCCCN2C(=O)CCC2=O)c([N+](=O)[O-])c1	–	–	–	–
O=C(Nc1ccc(Nc2cc(-n3ccnc3)ncn2)cc1)c1ccc(F)cc1F	–	–	–	–
CCC1CN(Cc2nc3ccccc3[nH]2)Cc2cc(OC)ccc2O1 (stereo unspecified)	–	–	–	–
CCCCNc1nc2ccccc2c2nc(-c3ccncc3)nn12	–	–	–	–
C#CCOc1ccc(/C=C2\C(=O)ON=C2C)cc1OC	–	68	–	–
CCCCCN1C=CC(=C2C(=O)c3ccccc3C2=O)C=C1	95	–	–	–
Cc1nc(-c2ccc(NC(=O)c3ccccc3)cc2)cs1	51	–	–	–
COc1c(NC(=O)Nc2ccccc2C)cc([N+](=O)[O-])c(OC)c1C	45	–	–	–
